Results taken from the supplement of paper PMC13380429.

Key:
[1] = test system: Vero E6 infected with SARS-CoV-2; assay: morphology score (similarity to uninfected cells); higher = more like uninfected cells; settings: 24 h
[2] = test system: Vero E6 infected with SARS-CoV-2; assay: SARS-CoV-2 infection rate relative to infected DMSO; higher = more infection, active = 60 or less; settings: 24 h

Row | SMILES | morphology score [1] | SARS-CoV-2 infection rate [2]
1 | O=C1C=Cc2cc(Br)ccc2C1=O [bonaphthone] (10 µM) | -0.0263 | 103% (inactive)
2 | CC(C)c1ccc2c(c1)CC[C@H]1[C@](C)(CN)CCC[C@]21C [lylamine] (0.833333 µM) | -0.00872 | 106% (inactive)
3 | COCC(=O)Nc1c(I)c(C(=O)NCC(O)CO)c(I)c(C(=O)N(C)CC(O)CO)c1I (centres undefined) [iopromide] (10 µM) | -0.11 | 106% (inactive)
4 | COc1cccc2c1C(=O)c1c(O)c3c(c(O)c1C2=O)C[C@@](O)(C(=O)CO)C[C@@H]3O[C@H]1C[C@H](N)[C@H](O[C@@H]2CCCCO2)[C@H](C)O1 [pirarubicin] (10 µM) | -0.0488 | 118% (inactive)
5 | CC(CCc1ccc(O)cc1)NCCc1ccc(O)c(O)c1 (centres undefined) [dobutamine] (10 µM) | -0.179 | 113% (inactive)
6 | CC[C@@H](C)Nc1cc(C(=O)N[C@H]2C[C@H]3CC[C@@H](C2)N3c2ccc(C(=O)C3CC3)cn2)c(C)cc1C(N)=O (10 µM) | 0.188 | 98.5% (inactive)
7 | O[C@@H](CN1CCNCC1)Cn1c2ccc(Br)cc2c2cc(Br)ccc21 [BAX-channel-blocker] (0.833333 µM) | 0.121 | 104% (inactive)
8 | O=c1c2ccccc2oc2ccccc12 [xanthone] (10 µM) | 0.219 | 104% (inactive)
9 | CC(C)(C)S(=O)(=O)N[C@H]1CC[C@H](C(=O)Nc2ccc(C(F)(F)F)cn2)CC1 [velneperit] (10 µM) | -0.0103 | 115% (inactive)
10 | O=C(c1ccc2nccnc2c1)N1CCCCC1 [ampalex] (10 µM) | -0.0456 | 104% (inactive)
11 | Oc1ccc2ccccc2c1Cc1c(O)ccc2ccccc12 (10 µM) | 0.0699 | 104% (inactive)
12 | Cc1nnc(C(=O)NC(C)(C)c2nc(C(=O)NCc3ccc(F)cc3)c(O)c(=O)n2C)o1 [raltegravir] (10 µM) | 0.324 | 110% (inactive)
13 | N=C(N)NC(=N)NCCc1ccccc1 [phenformin] (10 µM) | 0.0321 | 110% (inactive)
14 | NC(=O)NO [hydroxyurea] (10 µM) | 0.223 | 100% (inactive)
15 | CC(=O)N(CC(O)CO)c1c(I)c(C(=O)NCC(O)CO)c(I)c(C(=O)NCC(O)CO)c1I (centres undefined) [iohexol] (10 µM) | 0.142 | 104% (inactive)
16 | CCC(COC(=O)c1cc(OC)c(OC)c(OC)c1)(c1ccccc1)N(C)C (centres undefined) [trimebutine] (10 µM) | 0.103 | 91% (inactive)
17 | CCCCCCCCOc1ccccc1C(=O)Nc1ccc(C(=O)OCC[N+](C)(CC)CC)cc1 [otilonium] (10 µM) | 0.299 | 101% (inactive)
18 | N#Cc1cccc(-c2c[nH]c3ncnc(N4CCOCC4)c23)c1 (10 µM) | 0.304 | 108% (inactive)
19 | C=CC[C@]1(O)CC[C@H]2[C@@H]3CCC4=CC(=O)CCC4=C3C=C[C@@]21C [altrenogest] (10 µM) | 0.0206 | 105% (inactive)

Row | SMILES | morphology score [1] | SARS-CoV-2 infection rate [2]
20 | O=C(O)C(=O)Nc1cccc(-c2nnn[nH]2)c1 [acitazanolast] (10 µM) | 0.235 | 95% (inactive)
21 | CN(C)[C@@H]1C(O)=C(C(N)=O)C(=O)[C@@]2(O)C(O)=C3C(=O)c4c(O)cccc4[C@@](C)(O)[C@H]3[C@H](O)[C@@H]12 [oxytetracycline] (10 µM) | -0.0366 | 106% (inactive)
22 | C=C1/C(=C\C=C2/CCC[C@]3(C)[C@@H]([C@H](C)CCCC(C)C)CC[C@@H]23)C[C@@H](O)C[C@@H]1O [alfacalcidol] (10 µM) | 0.0852 | 98% (inactive)
23 | CCc1cc(Cl)c(OC)c(C(=O)NC[C@@H]2CCCN2CC)c1O [eticlopride] (10 µM) | 0.426 | 63.5% (inactive)
24 | COc1ccc(C(CN(C)C)C2(O)CCCCC2)cc1 (centres undefined) [venlafaxine] (10 µM) | 0.00722 | 110% (inactive)
25 | C[C@]12CC[C@@H]3c4ccc(O)cc4CC[C@H]3[C@@H]1CCC2=O [estrone] (10 µM) | -0.145 | 108% (inactive)
26 | CNC(=O)[C@H]1O[C@@H](n2cnc3c(NCc4cccc(I)c4)ncnc32)[C@H](O)[C@@H]1O (10 µM) | 0.156 | 100% (inactive)
27 | Cc1cc(-c2nc(-c3ccc(OC(F)(F)F)cc3)no2)nn1Cc1ccnc(N2CCN(C3CC3)CC2)c1 (10 µM) | 0.0825 | 98.5% (inactive)
28 | Nc1cc(C(F)(F)F)c(-c2cc(N3CCOCC3)nc(N3CCOCC3)n2)cn1 [buparlisib] (10 µM) | -0.0939 | 103% (inactive)
29 | c1ccc(C(NCCNC(c2ccccc2)c2ccccc2)c2ccccc2)cc1 (10 µM) | 0.14 | 101% (inactive)
30 | CN1[C@@H]2CC[C@H]1C[C@@H](OC(=O)C(CO)c1ccccc1)C2 (some centres undefined) (10 µM) | -0.21 | 106% (inactive)
31 | C=CC[N@@+]12CC[C@@]34c5ccccc5N5/C=C6/[C@H]7C[C@H]8[C@@]9(CC[N@@+]8(CC=C)C/C7=C/CO)c7ccccc7N(/C=C(/[C@@H](C[C@@H]31)/C(=C\CO)C2)[C@H]54)[C@@H]69 [alcuronium] (10 µM) | -0.108 | 114% (inactive)
32 | Fc1ccccc1-c1nc2ccn(Cc3ccc(-c4ccc(C(F)(F)F)cc4C(F)(F)F)nn3)cc-2n1 [tegobuvir] (10 µM) | 0.081 | 102% (inactive)
33 | NC/C(=C/F)CCc1ccc(F)cc1 [mofegiline] (10 µM) | -0.0471 | 115% (inactive)
34 | NC(=O)c1cnccn1 [pyrazinamide] (10 µM) | 0.0672 | 110% (inactive)
35 | CCCCCCCCCCCCCCCC[N+](C)(C)C [cetrimonium] (0.833333 µM) | -0.199 | 114% (inactive)
36 | N#Cc1ccc2[nH]cc(CCCCN3CCN(c4ccc5oc(C(N)=O)cc5c4)CC3)c2c1 [vilazodone] (0.833333 µM) | 0.0471 | 102% (inactive)
37 | Nc1nc(=O)n([C@H]2C[C@H](O)[C@@H](CO)O2)cc1Cl [cytochlor] (10 µM) | 0.156 | 102% (inactive)
38 | COc1ccc(O)c(C(C)(C)C)c1.COc1ccc(O)cc1C(C)(C)C [butylated-hydroxyanisole] (10 µM) | -0.127 | 116% (inactive)

Row | SMILES | morphology score [1] | SARS-CoV-2 infection rate [2]
39 | NC(=O)c1ccc(N(C(N)=O)c2c(F)cccc2F)nc1-c1ccc(F)cc1F (10 µM) | -0.134 | 111% (inactive)
40 | NC(=O)NC(=O)Cc1ccccc1 [phenacemide] (10 µM) | 0.0778 | 114% (inactive)
41 | Cn1c(=O)c2[nH]c(Br)nc2n(C)c1=O [pamabrom] (10 µM) | 0.0536 | 101% (inactive)
42 | Cc1ccc2cc(-c3c(C)ccc(C(=O)c4c(-c5ccccc5)n(C)n(-c5ccccc5)c4=O)c3N)ccc2n1 (10 µM) | 0.0631 | 76% (inactive)
43 | CCCCOc1ccc(C(=O)CCN2CCCCC2)cc1 [dyclonine] (10 µM) | 0.347 | 91.5% (inactive)
44 | CCn1cc(C(=O)O)c(=O)c2cnc(N3CCNCC3)nc21 [pipemidic-acid] (10 µM) | 0.136 | 102% (inactive)
45 | O=C1CCC2CCC(=O)N12 [rolziracetam] (10 µM) | -0.0425 | 106% (inactive)
46 | CN1CCN(CCc2ccc(Cl)c(Cl)c2)CC1 (10 µM) | 0.156 | 94% (inactive)
47 | CCCCCCCCCCCCCCCC(=O)OC(CC(=O)[O-])C[N+](C)(C)C (centres undefined) [palmitoylcarnitine] (0.833333 µM) | -0.0181 | 106% (inactive)
48 | CNc1ccc([N+](=O)[O-])cc1-n1cnc(-c2ccc(C(F)(F)F)cc2)c1 (10 µM) | 0.117 | 97% (inactive)
49 | CC1CNc2c(cccc2S(=O)(=O)N[C@@H](CCCNC(=N)N)C(=O)N2CC[C@@H](C)C[C@@H]2C(=O)O)C1 (mixture of isomers) [argatroban] (10 µM) | -0.0153 | 115% (inactive)
50 | COc1cc(F)c(C(C)C)cc1-c1ccc(C(F)(F)F)cc1CN1C(=O)O[C@H](c2cc(C(F)(F)F)cc(C(F)(F)F)c2)[C@@H]1C [anacetrapib] (10 µM) | 0.116 | 106% (inactive)
51 | OCc1ccc(CO)o1 [2,5-furandimethanol] (10 µM) | 0.0908 | 112% (inactive)
52 | CC(C)c1c(NC(=O)Nc2ccc(Cl)cc2)c(=O)n(-c2ccccc2)n1C (10 µM) | 0.0113 | 112% (inactive)
53 | COCC[n+]1c2c(n(Cc3cnccn3)c1C)C(=O)c1ccccc1C2=O (0.833333 µM) | 0.0783 | 108% (inactive)
54 | COC(=O)C1=CCCN(C)C1 [arecoline] (10 µM) | 0.184 | 100% (inactive)
55 | C=CC(=O)Nc1cccc(Nc2nc(Nc3ccc(OCCOC)cc3)ncc2F)c1 (0.833333 µM) | -0.0246 | 116% (inactive)
56 | Cc1cc(O)c2c(c1)C(=O)c1cccc(O)c1C2=O [chrysophanic-acid] (10 µM) | -0.0993 | 110% (inactive)
57 | CCO[C@@H](Cc1ccc(OCCc2ccc(OS(C)(=O)=O)cc2)cc1)C(=O)O [tesaglitazar] (10 µM) | 0.194 | 110% (inactive)
